For 39 compounds, inhibition results are on record in PubChem BioAssay.

Unmarked numbers belong to inactive results. How the calls were made is not given here.

The experiment deals with Pantothenate synthetase (Mycobacterium tuberculosis (strain ATCC 25618 / H37Rv)) (UniProt P9WIL5). The experiment in a line: Recombinant Mtb pantothenate synthetase (PanC) inhibitors, coupled enzyme, confirmatory (AID 375).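 Further: 0% = full reaction with vehicle and 100% = no enzyme background.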 Conditions: coupled enzyme assay; at 10 µM, stronger effect = higher value.
Pantothenate synthetase (Mycobacterium tuberculosis (strain ATCC 25618 / H37Rv)), sequence (P9WIL5 whole entry, looked up): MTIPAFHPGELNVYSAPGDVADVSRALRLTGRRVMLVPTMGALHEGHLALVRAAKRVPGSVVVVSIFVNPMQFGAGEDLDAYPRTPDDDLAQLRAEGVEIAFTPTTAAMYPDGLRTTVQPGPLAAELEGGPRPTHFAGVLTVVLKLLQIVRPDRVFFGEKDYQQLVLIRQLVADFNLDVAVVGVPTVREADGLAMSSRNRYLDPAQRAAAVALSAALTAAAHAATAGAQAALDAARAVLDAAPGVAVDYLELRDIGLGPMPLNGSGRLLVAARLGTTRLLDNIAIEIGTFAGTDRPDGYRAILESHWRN
As to `O=C(COc1ccccc1F)NC1CC1`, the inhibition was 3%. Then `COc1ccc(-c2nc(CS(=O)CC(=O)NCc3ccccn3)c(C)o2)cc1` (centres undefined), with 0%; and `Cc1ccc(Cn2c(C(=O)NCCCN3CCOCC3)cc3sccc32)cc1`, with 2%; and `O=c1c2cc3ccccc3n2cnn1Cc1ccccc1F`, with 0%.

`O=C(O)C1C2CCC(O2)C1C(=O)NCCC1=CCCCC1` (centres undefined): the inhibition is 3%. Then `COC(=O)CSC1=NS(=O)(=O)c2ccccc21`, with 0%; and `Cc1cccc(NC(=O)Cn2c(=O)n(C)c3ccccc32)c1`, with 0%; and `Cc1nc(SCC(=O)c2c[nH]c3ccccc23)n[nH]1`, with 4%. Then `CCOc1ccc(S(=O)(=O)NCC2CCCO2)c2cccnc12` (centres undefined), with 0%; and `CCCCSc1nc2c(cnn2-c2ccc(F)cc2)c(=O)[nH]1`, with 0%.

In the case of `CC1(C)CC(=O)c2sc(NS(C)(=O)=O)nc2C1`, the inhibition was 0%. The value for `CCCCc1ccc(NC(=O)C2CCCO2)cc1` (centres undefined) was 0%; that for `Cc1cccc(OCC(=O)Nc2ccc(N3CCCC3)cc2)c1C` was 0%. As for `CCC(=O)Nc1ccc(NC(=O)CSc2nnnn2C(C)C)cc1`, the inhibition is 0%. Then `CCC(=O)Nc1ccc(F)c(Cl)c1`, with 6%; and `O=C(COC(=O)c1cnccn1)c1ccc(OC(=O)c2ccccc2)cc1`, with 0%; and `OC[C@H]1O[C@@H](n2cnc3c(Nc4ccccc4)ncnc32)[C@H](O)[C@@H]1O`, with 1%. Take `N#Cc1c(-c2ccccc2)nc(SCc2nc(N)nc(N3CCCCC3)n2)[nH]c1=O`: the inhibition was 9%. In the case of `Cc1cc(-c2nc3ncccc3o2)ccc1N`, the inhibition is 0%. The value for `O=C(NCc1cccs1)C(Cc1ccccc1)NS(=O)(=O)c1cccs1` (centres undefined) was 8%. The value for `COc1cc(OC)c(NC(=O)c2ccco2)cc1Cl` was 0%; that for `Cc1cc(NC(=O)COc2cccc(C)c2C)no1` was 0%. The value for `CCn1cc(C(=O)NCC2CCCO2)c(=O)c2cc(S(=O)(=O)N(C)C3CCCCC3)ccc21` (centres undefined) was 5%; that for `Cc1ccccc1NC(=O)c1ccc(NC(=O)c2ccco2)cc1` was 0%. On to `Cc1ccc(-n2c(Cc3cccn3C)nnc2SCC(=O)NCc2ccc3c(c2)OCO3)cc1`, for which the inhibition was 0%. The value for `O=C1c2oc3ccccc3c(=O)c2C(c2ccccn2)N1Cc1ccccc1` (centres undefined) was 13%; that for `CCOc1ccc(CNc2ccc3c(c2)ncn3C)cc1` was 0%.

With `CC(C)Cc1cc(C(=O)Nc2c(F)cc(F)cc2Br)no1`, the inhibition is 0%. The value for `C[C@@H]1C[C@H]2[C@@H]3C[C@H](F)C4=CC(=O)C=C[C@]4(C)[C@@]3(F)[C@@H](O)C[C@]2(C)[C@@]1(O)C(=O)CO` was 0%; that for `CC(NCCC(c1ccccc1)c1ccccc1)c1ccccc1` (centres undefined) was 0%; that for `Cc1ccc(-c2ccc(/C=N/n3cnnc3)o2)cc1Cl` was 11%. Then `Cc1cccc(N2CCN(C(=O)C3CCCN(S(=O)(=O)c4c(C)noc4C)C3)CC2)c1C` (centres undefined), with 0%; and `CC(C)(C)SCCNC(=O)CN1C(=O)c2ccccc2S1(=O)=O`, with 0%. Regarding `Cc1ccc(/C=c2\sc3nc(-c4ccccc4Br)nn3c2=O)o1`, the inhibition was 0%.

Regarding `Cn1c2ccccc2c2c(C(=O)NCCCN3CCCC3=O)cn(C3CCCCC3)c(=O)c21`, the inhibition was 8%. The value for `O=C(CCN1C(=O)C2C3C=CC(C3)C2C1=O)NCCc1ccccc1Cl` (centres undefined) was 0%. The value for `O=C(CN(Cc1cccs1)C(=O)CNS(=O)(=O)c1ccccc1)NCc1ccco1` was 3%.

On to `Cc1ccccc1NC(=O)C1CCN(c2cnccn2)CC1`, for which the inhibition is 0%. The value for `CC(=O)SCCC(=O)Nc1ccccc1` was 0%.
